KDM5B inhibitor: KDM5B demethylase inhibition; KDM5B demethylase, FDH-coupled NADH fluorescence (FDH is formaldehyde dehydrogenase); Potency, µM (top dose mostly 57.7 µM), actives largely listed as inhibitors; 2.6% of 220,000 active; AID 1347165; active = well fitted inhibition curve with a large enough effect; note: 0% is about no effect; nearly all actives have a fitted effect of over 70% in size
Target sequence (Q9UGL1 whole entry, looked up): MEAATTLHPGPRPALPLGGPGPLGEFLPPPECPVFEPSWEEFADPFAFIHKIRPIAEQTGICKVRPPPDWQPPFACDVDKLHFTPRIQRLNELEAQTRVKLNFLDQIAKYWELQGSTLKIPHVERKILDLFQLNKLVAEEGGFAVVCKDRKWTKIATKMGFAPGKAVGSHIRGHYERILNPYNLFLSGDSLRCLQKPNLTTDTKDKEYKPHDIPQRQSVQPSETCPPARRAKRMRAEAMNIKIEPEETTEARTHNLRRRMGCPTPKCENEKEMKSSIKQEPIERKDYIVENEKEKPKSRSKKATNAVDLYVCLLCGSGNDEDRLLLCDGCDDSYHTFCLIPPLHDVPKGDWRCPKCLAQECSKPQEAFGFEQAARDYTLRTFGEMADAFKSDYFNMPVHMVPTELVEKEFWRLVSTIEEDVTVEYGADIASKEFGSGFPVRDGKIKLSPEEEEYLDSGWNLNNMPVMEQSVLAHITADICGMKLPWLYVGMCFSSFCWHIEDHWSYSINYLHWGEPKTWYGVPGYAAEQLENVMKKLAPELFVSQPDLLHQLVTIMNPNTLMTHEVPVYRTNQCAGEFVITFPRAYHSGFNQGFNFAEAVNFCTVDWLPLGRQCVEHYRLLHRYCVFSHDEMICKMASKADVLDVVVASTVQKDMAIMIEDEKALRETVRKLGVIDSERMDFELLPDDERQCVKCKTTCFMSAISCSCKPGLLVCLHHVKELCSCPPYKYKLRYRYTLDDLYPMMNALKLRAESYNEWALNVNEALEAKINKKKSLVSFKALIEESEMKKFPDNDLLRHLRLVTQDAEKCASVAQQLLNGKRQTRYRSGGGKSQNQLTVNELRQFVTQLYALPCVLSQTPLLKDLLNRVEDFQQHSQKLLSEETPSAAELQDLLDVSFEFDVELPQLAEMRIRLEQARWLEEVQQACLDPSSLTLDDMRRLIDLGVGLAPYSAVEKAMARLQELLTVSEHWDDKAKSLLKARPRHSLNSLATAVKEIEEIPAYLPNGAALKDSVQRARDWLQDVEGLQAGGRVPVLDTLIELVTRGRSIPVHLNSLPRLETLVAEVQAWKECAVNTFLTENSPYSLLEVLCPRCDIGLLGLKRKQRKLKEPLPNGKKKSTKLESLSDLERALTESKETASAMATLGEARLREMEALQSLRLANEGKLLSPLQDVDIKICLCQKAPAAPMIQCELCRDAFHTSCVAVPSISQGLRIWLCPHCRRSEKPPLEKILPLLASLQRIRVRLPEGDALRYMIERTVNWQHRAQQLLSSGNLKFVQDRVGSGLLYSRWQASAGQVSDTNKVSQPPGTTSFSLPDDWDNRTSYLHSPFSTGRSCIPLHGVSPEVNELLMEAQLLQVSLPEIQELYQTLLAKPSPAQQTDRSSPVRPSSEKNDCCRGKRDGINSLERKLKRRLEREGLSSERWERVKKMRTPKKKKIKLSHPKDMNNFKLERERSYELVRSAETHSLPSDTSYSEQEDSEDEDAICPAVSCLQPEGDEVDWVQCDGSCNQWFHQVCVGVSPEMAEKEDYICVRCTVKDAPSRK
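qHTS format, multiple compound concentrations. Buffer 50 mM HEPES pH 7.5/0.01% Tween-20; 200 nM KDM5BΔAP final; 10 min compound preincubation; substrate-mix levels 12.5 µM peptide, 25 µM α-KG, 0.25 mM NAD⁺; 30 min RT; ΔRFU.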
The depositor's hits bear a star; i = inactive. The entries come from a sample that favours hits as a whole. Potency is the fitted concentration of half-maximal effect.

SMILES	KDM5B inhibitor
CCCN(C)c1nccnc1OC1CCN(C(=O)c2ccccc2OC)C1 (stereo unspecified)	28µM*
CC(C)(C)c1nc(C(=O)NCc2ccc(F)cc2)n2ccccc12	89µM*
Clc1ccccc1N1CCN(Cc2nnc(-c3ccc(Br)s3)o2)CC1	i
O=C1Nc2ccc(-c3ccc4c(c3)OCO4)cc2C(=O)N2CC[C@H](NC(=O)N3CCOCC3)[C@@H]12	i
Cc1noc(C)c1[S+](=O)([O-])N1CCCC2(C1)NC(=O)c1ccccc1O2 (stereo unspecified)	i
COc1cccc(-c2cnc3n[nH]c(-c4ccc5c(c4)OCO5)c3n2)c1	i
CC(NC(=O)c1nn(C)c(=O)c2ccccc12)c1ccc(Br)cc1 (stereo unspecified)	i
Cc1cc(NC(=O)COc2ccccc2C(=O)c2cc(C#N)c(=O)n(C(C)C)c2)ccc1N1CCCC1	i
COC[C@@H]1CN(Cc2ccccn2)C[C@H]1C(=O)NC1CC1	i
Cc1ccc(CCNC(=O)c2cc(-c3ccncc3)nc3ccccc23)cc1	i
CC(C)c1noc(CC2CCN(C(=O)c3ccccc3Cl)CC2)n1	i
Cc1ncn(CC(=O)N[C@H]2CCOC[C@H]2C2CCOCC2)c1C	i
COc1ccccc1-c1cc2[nH]ccc2c(C(=O)NCc2c(C)cc(C)[nH]c2=O)n1	i
C=CCNC(=O)c1ccc(Cn2ccn3nc4c(c3c2=O)CCCC4)cc1	i
O=S(=O)(Cc1ccc(F)cc1)Cc1nc2ccccc2s1	i
CC(C)CNc1ccc2c(n1)C(C)(C(=O)Nc1cccnc1)CN(Cc1ccccc1)C2 (stereo unspecified)	32µM*
COc1ccc(-c2nn(-c3ccc(F)cc3)c(OC(C)=O)c2-c2ccc(NC(C)=O)cc2)cc1OC	20µM*
O=C(O)c1ccc(CC2CCN(C(=O)c3ccccc3Cl)C2)cc1 (stereo unspecified)	i
Cc1cc(Nc2nc3ccccc3nc2NS(=O)(=O)c2ccccc2)ccc1Cl	i
COCCn1cnc2ccc(-c3cccnc3OC)nc2c1=O	40µM*
Cc1ccc(-n2nnnc2SCC(=O)N(C)c2ccccc2C(=O)NCc2ccco2)cc1C	i
CC1(COc2cccnc2)COc2ccc(C(=O)NC3CCC(O)CC3)cc2N1 (stereo unspecified)	35µM*
NS(=O)(=O)c1ccc(CNC(=O)Cn2nc3c(cc2=O)CCCC3)cc1	i
COc1ccc(C2/C(=C(\O)c3ccccc3)C(=O)C(=O)N2c2ccc(NC(C)=O)cc2)cc1 (stereo unspecified)	i
Cc1nc(CNC(=O)c2ccc3oc(-c4cccc(F)c4)nc3c2)cs1	20µM*
SMILES	KDM5B inhibitor
CN(C)C(=O)CNS(=O)(=O)c1cc(F)ccc1F	i
c1ccc(Cn2nc(C3CCOC3)nc2-c2ccoc2)cc1 (stereo unspecified)	i
COc1ccc(-n2[nH]c(CSc3nnnn3-c3ccccc3)cc2=O)cc1	i
CN(C)C(=O)Cc1c[nH]c2ncc(-c3cccnc3)cc12	i
Cc1[nH]c(=O)c(C#N)cc1C(=O)N1CCC2(CC1)C(=O)Nc1ccccc12	22µM*
COc1ccc(CN2CC3=C(C2=O)C(c2ccc(SC)cc2)NC(=O)N3)cc1 (stereo unspecified)	i
c1ccc(CN2CCC[C@H]2c2nc(-c3ccnc(N4CCOCC4)c3)no2)nc1	28µM*
COc1ccc(C(=O)NC2CCN(c3cc(-c4ccccc4)[nH]n3)CC2)c(OC)c1	i
CC(=O)NNC(N)=S	i
O=C(CC1Sc2ccc(C(F)(F)F)cc2NC1=O)Nc1ccc(F)c(Cl)c1 (stereo unspecified)	i
CCn1cnc2c1c(=O)n(Cc1c(C)noc1C)c(=O)n2Cc1ccccc1	i
CC1(COc2ccccc2)COc2ccc(C(=O)NCCc3ccccn3)cc2N1 (stereo unspecified)	32µM*
COc1ccc(OC)c(CNCc2c(C(=O)O)c(C)n(Cc3c(C)cc(C)cc3C)c2C)c1	i
Cc1ccc(-c2cc(C(=O)NCc3c(C)cc(C)[nH]c3=O)c3c(c2)N(C(C)C)CCO3)cc1	25µM*
Cc1ccc(-c2cc(C(=O)NC3CCCCC3)c3ccccc3n2)cc1	i
COC(=O)c1cn(-c2ccccc2)nc1-c1ccc(OC)c(OC)c1	i
Cc1ccc(C(=O)N2CCC(CCC(=O)N3CCN(c4ccccn4)CC3)CC2)cc1	28µM*
COc1ccc(C(=O)Nc2oc3ccccc3c(=O)c2-c2cccc(OC)c2)cc1	i
COc1cc(NC(=O)COC(=O)c2cccc(S(=O)(=O)N3CCc4ccccc43)c2)cc(OC)c1	i
O=C(/C=C/c1ccco1)N(Cc1cccs1)C1CC1	i
CC(C)NC(=O)N[C@H]1CCN2C(=O)c3cc(Br)ccc3NC(=O)[C@@H]2C1	i
C/C(=N/Nc1ccc(F)cc1F)c1cc(Cl)ccc1Cl	i
COc1ccc(C(=O)N[C@H]2CO[C@H]3[C@@H]2OC[C@@H]3n2nnnc2Oc2cccc(N(C)C)c2)cc1	i
CCOC(=O)N1CCN(Cc2nc3cc(NC(=O)c4ccc(C)cc4)ccc3n2C)CC1	i
O=c1c2ccccc2cnn1Cc1coc(-c2ccc(Cl)cc2)n1	i
SMILES	KDM5B inhibitor
CONC(=O)COc1ccc(Nc2ccccc2)cc1	i
COc1ccccc1CC(=O)NCC(=O)N1CCN(c2ccccn2)CC1	25µM*
Cc1cccc(C(=O)N[C@@H](C)C(=O)N2CCN(c3ncccn3)CC2)c1	i
N#Cc1nc(-c2ccc(F)cc2)oc1N1CCN(C(=O)c2cccs2)CC1	i
CN(C)[C@@H]1CN(C(=O)c2ccccc2)CC[C@]1(O)c1ccccc1	i
Cc1ccc(CN(c2ccc(C(=O)NC3CC3)cc2)S(C)(=O)=O)cc1	i
O=C(Nc1ccc(CC(=O)N2CCOCC2)cc1)c1cc(Br)ccc1F	i
O=C1NCCCCCCN(S(=O)(=O)c2cccnc2)[C@H]2C[C@H](c3nc(-c4cccnc4)no3)C[C@@H]12	i
Cc1cccc(NC(=O)C2CCCN(C(=O)Nc3ccc(F)cc3)C2)c1 (stereo unspecified)	i
CCC1Oc2ccc(NC(=O)COc3ccccc3)cc2CN(C(CC)c2ccccc2)C1=O (stereo unspecified)	i
O=C1CCc2cc(C(=O)NCCc3ccc4c(c3)OCCO4)ccc2N1	i
Cc1noc(-c2cccc(OC3CN(C(=O)c4cccc5[nH]ccc45)C3)c2)n1	28µM*
Cc1ccc(O[C@H]2COCC[C@H]2NC(=O)CCc2nc3ccccc3[nH]2)cn1	i
CN1CCN(c2nc3c(S(=O)(=O)c4ccccc4)nnn3c3ccsc23)CC1	i
COc1cccc(C(=O)Nc2ccccc2-c2nnc(-c3cccc(OC)c3)o2)c1	i
CCCCn1c(=O)n(CC(O)COc2cc(C)ccc2C)c(=O)c2c1ncn2C1CCCC1 (stereo unspecified)	i
O=C(c1cccnc1)N1CCn2cc(C(=O)N3CCOCC3)nc2C1	i
Cc1cccc(OCCn2c(C)nc3cc(C)c(C)cc32)c1	i
CC(C)c1cc(N2CCN(CCO)CC2)n2c(nc3ccccc32)c1C#N	i
COc1cc(C(=O)NCCc2sc(-c3cccc(F)c3)nc2C)cc(OC)c1OC	i
